In PubChem BioAssay AID651564 (Sanford-Burnham Center for Chemical Genomics, 2012):
Some of the results follow. Unmarked numbers belong to inactive results. Active and inactive are the calls of the source. Cut-off read from the data, not from the text of the source: active = IC50 below about 80 µM; inactive = the rest.

Assay: isolated mitochondria fluorescence counter-assay – biochemical, uHTS hits, counter-screen for MPTP inhibitor project, dose response (AID 651564)
Settings: isolated mitochondria counterscreen, fluorescence read-out

SMILES: CN(C)Cc1ccc(F)cc1Sc1cc(Cl)ccc1Cl
- IC50: 69.1 µM (active)

SMILES: CCCCOC(=O)CNc1nnc(SCC(=O)OCC)[nH]c1=O
- IC50: > 80 µM

SMILES: CCCc1[nH]nc2c1C(c1c(C)nn(-c3ccccc3)c1Cl)C(C#N)=C(N)O2 (centres undefined)
- IC50: > 80 µM

SMILES: COc1ccc(/C=C(/CC(=O)Nc2ccc(C)cc2)c2nc3ccccc3s2)cc1
- IC50: > 80 µM

SMILES: Fc1ccc(N2N=C(c3cccs3)CC2c2ccco2)c(F)c1 (centres undefined)
- IC50: > 80 µM

SMILES: FC(F)(F)COc1nc(N2CCCCC2)nc(N2CCNCC2)n1
- IC50: > 80 µM

SMILES: CN1CCC[C@@H]1CCO[C@](C)(c1ccccc1)c1ccc(Cl)cc1
- IC50: > 80 µM

SMILES: Cc1ccc(-c2noc(CCC(=O)Nc3ccccc3N3CCN(C)CC3)n2)cc1
- IC50: > 80 µM

SMILES: CC1(C)CC(=O)c2sc(N)nc2C1
- IC50: > 80 µM

SMILES: Clc1ccc(-c2cc(C3CCNCC3)[nH]n2)c(Cl)c1
- IC50: > 80 µM

SMILES: CN(C)Cc1ccccc1C1(O)c2ccccc2CSc2ccccc21 (centres undefined)
- IC50: > 80 µM

SMILES: NC(N)=N/N=C/c1ccc(Cl)c([N+](=O)[O-])c1
- IC50: 71.5 µM (active)

SMILES: CCNCCC(=O)N1c2ccccc2Sc2ccc(NC(=O)OCC)cc21
- IC50: > 80 µM

SMILES: CCOC(=O)c1c(NC(=O)CSc2cn(CC)c3ccccc23)sc2c1CCC2
- IC50: > 80 µM

SMILES: Cc1nn(Cc2ccccc2)c2c1C(c1ccccc1)C(C#N)=C(N)O2 (centres undefined)
- IC50: 69.8 µM (active)

SMILES: O=C(NC1CCN(Cc2ccccc2)CC1)c1cc(Br)c(Br)[nH]1
- IC50: > 80 µM

SMILES: COc1ccc2sc(N(CCCN(C)C)C(=O)c3ccc(S(=O)(=O)N(C)C4CCCCC4)cc3)nc2c1
- IC50: 66.5 µM (active)

SMILES: NC[C@H](Cc1ccccc1)NCCc1cc(C(F)(F)F)cc(C(F)(F)F)c1
- IC50: 52.7 µM (active)

SMILES: CCCC[C@@H]1CN=C(N)N1CCc1cc(C(F)(F)F)cc(C(F)(F)F)c1
- IC50: 28.5 µM (active)
